Compound activity: PubChem BioAssay, several laboratories
Hits are enriched below; roughly 5.4% of the tested compounds scored in any of these assays.
FXN GAA850 act = activators of GAA850 frataxin (FXN) promoter; activation, % at 6 µM; actives 0.56% (n = 360,000); AID 540364; HEK293 lucGAA850 FXN promoter luciferase reporter, 24 h; percent of 10 µM SAHA response;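 active = activation above the average of all compounds screened plus 3 SD, cutoff fixed separately per campaign, cut at about 7.5% in these data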;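 also: 0% = DMSO wells and 100% = 10 µM SAHA wells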
AHR act = activates the human aryl hydrocarbon receptor; AHR-responsive luciferase reporter cells, luminescence; activation, % at 5 µM; actives 2.5% (n = 320,000); AID 2796; in the data active = activation above about 47%;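 also: 0% = vehicle wells and 100% = reference agonist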
HSF1 activator = increases HSF-1 driven luciferase reporter signal; NIH3T3-HGL HSF-1 luciferase reporter, MG132, 8 h; 100% = twice DMSO control signal; activation, % at 9 µM; actives 1.7% (n = 300,000);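 active = mean replicate activation of at least 50% with a set share of replicates each reaching 50%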;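 also: 0% = median of the neutral control wells and 100% = twice that signal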
HSF1 inhib = HSF1 inhibition; activity change, negative = inhibition, % at 7.5 µM (by protocol); NIH3T3-HGL HSE-luciferase, MG132-induced, luminescence 8 h; hits give low values; actives 0.77% (n = 300,000);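 active = more than half of replicate wells show activity change below -50%, luminescence cut by over half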;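 also: luciferase reports HSF-1 transcriptional activity via heat shock element; 0% = median of DMSO wells and -100% = zero luminescence signal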
NR0B1 inh = NR0B1 (DAX1) inhibition; P51843; HEK293 Gal4-DAX1 luciferase reporter, luminescence; inhibition, % at 6.75 µM; actives 0.99% (n = 340,000); AID 504766;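 active = inhibition above the mean over all tested compounds plus 3 SD, cut at about 4.2% in these data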;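 also: 0% = DAX1-transfected cells with DMSO and 100% = empty-vector control cells with DMSO; inhibition shows as a rise in luminescence from relieved DAX1 repression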
GAA30 counter = GAA30 FXN promoter activation counter-screen. actives 66% (n = 1,900). HEK293 lucGAA30 FXN promoter luciferase, 24 h; DMSO = 0%, 5 µM ipriflavone = 100%. activation, % at 6 µM. shares compounds with FXN GAA850 act;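 active = mean activation above the mean of solvent-only control wells plus 3 SD, cut at about 22% in these data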;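 also: counterscreen of GAA850 promoter hits where activity marks nonselective or luminescence artifacts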
FXN GAA850 conf = confirmation of GAA850 frataxin (FXN) promoter activators; actives 86% (n = 1,900); activation, % at 6 µM; HEK293 lucGAA850 FXN promoter luciferase reporter, 24 h; 100% = activation by SAHA; shares compounds with FXN GAA850 act;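 active = mean activation above a set limit taken from the primary screen, cut at about 8% in these data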;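 also: 0% = DMSO wells and 100% = 10 µM SAHA wells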
The depositor's hits bear a star; x = not tested or not shown; ! = a repeat was not active.

SMILES	FXN GAA850 act	AHR act	HSF1 activator	HSF1 inhib	NR0B1 inh	GAA30 counter	FXN GAA850 conf
Cc1sc2nc3c4ccccc4c(NCc4ccco4)nn3c(=O)c2c1C	10*	-5	x	x	3	105*	30*
COc1ccccc1-c1nnc(SCC(=O)NC2CCCCC2)o1	3	22	2	3	2	x	x
O=C1c2ccccc2C(Nc2ccccc2)N1c1ccc(Cl)cn1 (stereo unspecified)	6	x	x	x	1	x	x
CCc1ccc(CN2CCC(n3nccc3NC(=O)Cc3ccccc3)CC2)o1	0	x	8	3	1	x	x
Cc1ccccc1C(=O)Nc1nnc(SC(C)C)s1	5	-2	27	-3	1	x	x
Cc1c(O)ccc(/C=N/Nc2nc(-c3cccnc3)nc3ccccc23)c1O	-2	27	-14	-5	-4	x	x
O=C(CCSCCc1ccccn1)Nc1c(F)c(F)c(F)c(F)c1F	4	2	-3	4	0	x	x
Nc1cc([N+](=O)[O-])cc2oc(-c3ccccc3)cc12	8.2*	39	1	-5	0	94*	33*
O=C1[C@H]2[C@@H](c3ccc(Cl)cc3)N3C(=O)N(c4cccc(F)c4)C(=O)[C@@]3(Cc3ccc(Cl)cc3)[C@H]2C(=O)N1C1CCCCC1	0	2	20	1	1	x	x
O=c1c(/C=N/OCc2ccc(Cl)cc2Cl)c[nH]n1-c1cccc(Cl)n1	0	-1	18	-10	2	x	x
c1ccc(-c2n[nH]c(-c3ccccn3)n2)nc1	7.7*!	12	9	4	1	102*	27*
O=C(NCc1ccc2c(c1)OCO2)c1nc(S(=O)(=O)Cc2ccccc2)ncc1Cl	7.9*	2	-89	-89*	-1	38*	70*
CC1CCN(c2ccc(NC(=S)NC(=O)c3ccco3)cc2)CC1	7.9*	5	61*	14	2	69*	32*
Cc1ccc(/C=C(\C#N)C(=O)NC(C)C)o1	3	-3	-16	-6	1	x	x
COc1cccc(C(=O)Nc2cc(-c3cn4cccnc4n3)ccc2C)c1	-1	13	0	-2	0	x	x
CSC1=C(C#N)C(c2ccccc2C)C(C#N)=C(N)N1 (stereo unspecified)	11*	1	x	x	-1	25*	15*
COc1ccccc1N(C)S(=O)(=O)c1ccc(Cl)c(C(=O)NCC2(N(C)C)CCCCC2)c1	12*	1	-1	2	0	25*	4
CCCC(=O)Nc1nn(C)c2nc3c(C)cccc3cc12	0	8	16	6	-1	x	x
CCOC(=O)CNC(=O)CSc1nnc(CCc2nc3ccccc3[nH]2)n1C	0	1	-15	-7	0	x	x
CSCCC1COC(c2cccs2)=N1 (stereo unspecified)	0	1	33	14	-1	x	x
CC(=O)OC1CCC2(C)C(COc3ccc4ccc(=O)oc4c3)C(C)(O)CCC2C1(C)C (stereo unspecified)	12*	2	16	6	0	-4	17*
Cc1ccc2c(CN3CCC(C)CC3)cc(=O)oc2c1	8.6*	8	38	16	2	125*	46*
Cc1nc(N2CCN(Cc3nc4ccccc4[nH]3)CC2)c2oc3ccccc3c2n1	1	3	36	-3	-1	x	x
CCOC(=O)c1cnc(Nc2nc3ccccc3o2)nc1CSC(=S)N(CC)CC	11*	-2	-15	-17	0	41*	25*
O=C(Nc1ncnc2sc3c(c12)CCCCC3)c1ccco1	12*	0	-5	1	1	7	4
SMILES	FXN GAA850 act	AHR act	HSF1 activator	HSF1 inhib	NR0B1 inh	GAA30 counter	FXN GAA850 conf
CC(=O)N(C1CC(C)C(C#N)(C#N)C1(C#N)C#N)N(C)C (stereo unspecified)	9.9*	0	15	-3	0	-99	-31
Cc1cc(Nc2ccc(Cl)cc2)nc(NCc2ccccc2)n1	14*	32	1	8	-2	17	10*
NS(=O)(=O)c1ccc(CCNC(=O)c2cccc(S(=O)(=O)N3CCc4ccccc43)c2)cc1	1	x	x	x	0	x	x
Cc1ccc(C)c(-n2cc(CNCCCn3cccn3)c(-c3ccccc3)n2)c1	11*	8	-9	0	0	11	7
CCCC(=O)NCc1nc2ccccc2n1C	2	-1	15	1	0	x	x
CN(C)S(=O)(=O)c1cccc(NC(=O)COc2ccccc2C(=O)NCc2ccccc2)c1	0	x	x	x	1	x	x
CC[C@@]1(C(=O)OC)N[C@H](CN(C)C(=O)Nc2ccc(Cl)cc2)[C@@H]2C(=O)N(Cc3ccccc3)C(=O)[C@@H]21	17*	1	x	x	-1	22	11*
CSCCC(NC(=O)c1ccccc1)C(=O)OCC(=O)NCc1ccco1 (stereo unspecified)	0	0	x	x	1	x	x
COc1cc(Nc2nc3ccccc3n3nnnc23)cc(OC)c1OC	17*	25	10	-5	0	33*	9.5*
CCOC(=O)c1nc2ccccc2c(=O)[nH]1	8.1*	9	9	2	1	69*	23*
COC(=O)CC1C(=O)NCCN1C(=S)Nc1cccc(C)c1 (stereo unspecified)	-1	3	0	-3	-1	x	x
C1=C2C[N+]3(CCCC3)CC2Cc2ccc3ccccc3c21 (stereo unspecified)	0	4	-4	-1	-1	x	x
COc1ccccc1CNS(=O)(=O)c1cc(-c2cc(C)no2)ccc1C(C)C	1	14	-2	-2	0	x	x
COc1ccnc(NCc2ccc(Cl)cc2)c1C#N	10*	-3	18	19	-1	55*	20*
CCCS(=O)(=O)c1c(S(=O)(=O)CCC)c2ccc(C(N)=O)cn2c1C(=O)c1ccc(OC)cc1	-1	-2	0	3	-1	x	x
Nc1[nH]n(-c2ccccc2)c(=O)c1N=Nc1ccccc1	5	33	44	41	3	x	x
Cc1ccc(CCNC(=O)C2CCN(S(=O)(=O)c3ccc4c(c3)CCC(=O)N4)CC2)cc1	-2	-2	20	8	1	x	x
CC(C)N(c1ccccc1)c1ccc(NC(=O)[C@@H]2O[C@H](CO)[C@@H](O)[C@H]2O)cc1	2	x	x	x	x	x	x
Cc1nc(C(=O)NNC(=O)c2ccccc2Cl)c(C(F)(F)F)o1	1	0	-15	-4	1	x	x
Cc1cc(C)c2c(=O)n3c(nc2c1)C(Cc1ccccc1)NC(=O)c1cc2ccccc2cc1-3 (stereo unspecified)	-13	x	x	x	-1	x	x
Cc1cc(C(=O)CSc2n[nH]c(N)n2)c(C)n1-c1ccccc1	8.9*	17	37	16	3	101*	28*
COc1ccc(OC)c(NC(=O)C2CCCN(S(=O)(=O)c3c(C)nn(C)c3C)C2)c1 (stereo unspecified)	14*	0	-78	-72*	-1	22	9.3*
COc1ccc(OC)c2nc3c(C(=O)NCCN(C)C)cccc3nc12	15*	x	x	x	1	3	79*
CC1=CN2C(=N)/C(=C/c3ccc([N+](=O)[O-])o3)C(=O)N=C2S1	12*	6	75*	53	0	-55	-17
